In PubChem BioAssay (NCATS):
Inconclusive results are not listed. A call without a number means that no potency is given here. Active and inactive are the calls of the source. Calls follow the shape of the dose curve; as a rule, active = well fitted cell-killing curve with a large enough effect; inconclusive = small, poorly fitted or top-dose-only effect, or effect the other way; inactive = no such curve, though single readings can be large or run the other way.

Assay: Quantitative High-Throughput drug screen in 47 multiple myeloma cell lines against the NCATS MIPE library collection: RPMI8226_ATCC cell viability assay (AID 1919871)
Details: RPMI8226 myeloma viability, CellTiter-Glo ATP luminescence, 48 h; series mostly up to 45.8 µM
In short: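 Plated at 500 cells per well, myeloma lines received MIPE 4.0 compounds by pin tool. Following 48 h culture at 37 °C, CellTiter-Glo luminescence gave viability relative to DMSO and media-only controls.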
Also: nearly all actives have a fitted effect of over 30% in size.
Potency is read from the fitted curve at half-maximal effect.

| Structure (SMILES) | Potency |
| --- | --- |
| O=C(O)[C@H]1O[C@H](Oc2cc3oc(-c4ccccc4)cc(=O)c3c(O)c2O)[C@H](O)[C@@H](O)[C@H]1O | 4.69 µM (active) |
| O=c1[nH]cnc2c1ncn2[C@H]1CC[C@@H](CO)O1 | inactive |
| N#CC(=C(N)Sc1ccccc1N)C(C#N)=C(N)Sc1ccccc1N | 10.5 µM (active) |
| COc1ccc(-n2c(C)c([N+](=O)[O-])c3ccc(O)cc32)cc1 | inactive |
| CNC(=O)c1ccccc1Sc1ccc2c(C=Cc3ccccn3)n[nH]c2c1 | 18.7 µM (active) |
| NC1=N[C@@]2(c3cc(NC(=O)c4ccc(F)cn4)ccc3F)COC[C@@H]2CS1 | inactive |
| CO[C@H]1C[C@@H]2CC[C@@H](C)[C@@](O)(O2)C(=O)C(=O)N2CCCC[C@@H]2C(=O)O[C@H]([C@H](C)C[C@@H]2CC[C@H](OP(C)(C)=O)[C@H](OC)C2)CC(=O)[C@H](C)C=C(C)[C@@H](O)[C@@H](OC)C(=O)[C@H](C)C[C@H](C)C=CC=CC=C1C | inactive |
| CN(C)CCC=C1c2ccccc2COc2ccc(CC(=O)O)cc21 | inactive |
| CCC(CC)[C@H](NC(C)=O)[C@@H]1[C@H](O)[C@@H](C(=O)O)C[C@@H]1N=C(N)N | inactive |
| CCn1cc(C(=O)O)c(=O)c2ccc(C)nc21 | inactive |
| Cc1nnc(C(C)C)n1C1C[C@H]2CC[C@@H](C1)N2CC[C@H](NC(=O)C1CCC(F)(F)CC1)c1ccccc1 (stereo not given in full) | inactive |
| COc1ccc(-c2oc3c(CC=C(C)C)c(OC4O[C@H](CO)[C@@H](O)[C@H](O)[C@@H]4O)cc(O)c3c(=O)c2OC2O[C@@H](C)[C@H](O)[C@@H](O)[C@@H]2O)cc1 (stereo not given in full) | 20.9 µM (active) |
| CCOC(=O)O[C@]1(C(=O)OCCl)CC[C@@H]2[C@H]3CCC4=CC(=O)C=C[C@]4(C)[C@@H]3[C@@H](O)C[C@@]21C | 0.118 µM (active) |
| OC[C@H]1O[C@@H](n2cnc3c2NC=NC[C@@H]3O)C[C@H]1O | inactive |
| CCC(=O)NC[C@H](Cc1ccc(OCCc2nc(-c3ccccc3)oc2C)cc1)NC(C)=CC(=O)c1ccc(C(F)(F)F)cc1 | 23.5 µM (active) |
| COc1ccc(Cc2nccc3cc(OC)c(OC)cc23)cc1OC | inactive |
| O=C(Nc1ccccc1-c1cn2c(CN3CCNCC3)csc2n1)c1cnc2ccccc2n1 | 20.9 µM (active) |
| CNC(=O)c1ccc2cc(C3(O)CCn4cncc43)ccc2c1 (stereo not given) | inactive |
| Oc1ccc(C2CCN(c3ccnc4ccccc34)CC2)cc1O | 16.6 µM (active) |
| O=C(CCN1CCN(C(=O)OCc2cc(Cl)cc(Cl)c2)CC1)c1ccc2[nH]c(=O)oc2c1 | inactive |

Assay: Quantitative High-Throughput drug screen in 47 multiple myeloma cell lines against the NCATS MIPE library collection: OPM2_DSMZ cell viability assay (AID 1919872)
Details: OPM2 myeloma viability, CellTiter-Glo ATP luminescence, 48 h; series mostly up to 45.8 µM
In short: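 Luminescent ATP measurement with CellTiter-Glo gives viability, scaled between DMSO-only wells (100%) and media-only wells (0%). Cells, 500 per well, faced library compounds for 48 hours at 37C.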

| Structure (SMILES) | Potency |
| --- | --- |
| NC(=O)c1cccc2[nH]c(-c3ccc([C@H]4CCCN4)cc3F)nc12 | inactive |
| O=c1[nH]cnc2c1ncn2[C@H]1CC[C@@H](CO)O1 | inactive |
| N#CC(=C(N)Sc1ccccc1N)C(C#N)=C(N)Sc1ccccc1N | inactive |
| Clc1ccc(-c2nc3sccn3c2C=NOCc2ccc(Cl)c(Cl)c2)cc1 | inactive |
| COc1ccc(-n2c(C)c([N+](=O)[O-])c3ccc(O)cc32)cc1 | inactive |
| CO[C@H]1C[C@@H]2CC[C@@H](C)[C@@](O)(O2)C(=O)C(=O)N2CCCC[C@@H]2C(=O)O[C@H]([C@H](C)C[C@@H]2CC[C@H](OP(C)(C)=O)[C@H](OC)C2)CC(=O)[C@H](C)C=C(C)[C@@H](O)[C@@H](OC)C(=O)[C@H](C)C[C@H](C)C=CC=CC=C1C | inactive |
| CN(C)CCC=C1c2ccccc2COc2ccc(CC(=O)O)cc21 | inactive |
| CC1(C)CCC(CN2CCN(c3ccc(C(=O)NS(=O)(=O)c4ccc(NCC5CCOCC5)c([N+](=O)[O-])c4)c(Oc4cnc5[nH]ccc5c4)c3)CC2)=C(c2ccc(Cl)cc2)C1 | 20.9 µM (active) |
| CCC(CC)[C@H](NC(C)=O)[C@@H]1[C@H](O)[C@@H](C(=O)O)C[C@@H]1N=C(N)N | inactive |
| CCn1cc(C(=O)O)c(=O)c2ccc(C)nc21 | inactive |
| Nc1nc(F)nc2c1ncn2[C@@H]1O[C@H](COP(=O)(O)O)[C@@H](O)[C@H]1O | inactive |
| Cc1nnc(C(C)C)n1C1C[C@H]2CC[C@@H](C1)N2CC[C@H](NC(=O)C1CCC(F)(F)CC1)c1ccccc1 (stereo not given in full) | inactive |
| O=C(O)CCC1CCC(c2cc(F)ccc2F)(S(=O)(=O)c2ccc(Cl)cc2)CC1 (stereo not given) | inactive |
| COc1ccc(-c2oc3c(CC=C(C)C)c(OC4O[C@H](CO)[C@@H](O)[C@H](O)[C@@H]4O)cc(O)c3c(=O)c2OC2O[C@@H](C)[C@H](O)[C@@H](O)[C@@H]2O)cc1 (stereo not given in full) | 23.5 µM (active) |
| OC[C@H]1O[C@@H](Oc2cc(O)cc(C=Cc3ccc(O)cc3)c2)[C@H](O)[C@@H](O)[C@H]1O | inactive |
| CCOC(=O)O[C@]1(C(=O)OCCl)CC[C@@H]2[C@H]3CCC4=CC(=O)C=C[C@]4(C)[C@@H]3[C@@H](O)C[C@@]21C | inactive |
| C[C@]12CC[C@@H]3c4ccc(O)cc4CC[C@H]3[C@H]1C[C@@H](O)[C@H]2O | inactive |
| CC1(C)CCC[C@@]2(C)[C@@H]1CC[C@@]1(C)OC(=O)C[C@H]21 | inactive |
| OC[C@H]1O[C@@H](n2cnc3c2NC=NC[C@@H]3O)C[C@H]1O | inactive |
| O=C1NC(=O)C(=Cc2ccc3nccnc3c2)S1 | inactive |
| COc1ccc(Cc2nccc3cc(OC)c(OC)cc23)cc1OC | 11.8 µM (active) |
| N[C@H](CSC(c1ccccc1)(c1ccccc1)c1ccccc1)C(=O)O | 20.9 µM (active) |
| O=C(Nc1ccccc1-c1cn2c(CN3CCNCC3)csc2n1)c1cnc2ccccc2n1 | 23.5 µM (active) |
| CNC(=O)c1ccc2cc(C3(O)CCn4cncc43)ccc2c1 (stereo not given) | inactive |
| CCCCCN(C)CCC(O)(P(=O)(O)O)P(=O)(O)O | inactive |
